Structures can show the parent of a compound that is named as a salt. ± gives the standard deviation of the averaged measurements.
Key:
Experiment in all cases: growth (OD600 after 10 h); higher = more growth (less inhibition)
[1] = system: E. coli TESEC Alr+ wild-type control; conditions: compound 0.1 mM; raw OD600 reference: median of DMSO wells 0.241, cell-free background 0.041
Protocol: (§1)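 TESEC Mtb Alr E. coli, or the Alr+ wild-type control, in 384-well plates with Prestwick library compounds at 0.1 mM and 1% DMSO, across arabinose induction levels of 1E3 to 1E7 nM. Growth is read as OD600 after 10 h at 37 °C in triplicate biological replicates.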

[2] = system: E. coli TESEC Mtb Alr; conditions: compound 0.1 mM
Protocol: as §1

[3] = system: E. coli TESEC Mtb Asd; conditions: compound 0.1 mM
Protocol: (§2)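 TESEC E. coli strains in which the native enzyme is deleted and replaced by arabinose-inducible Mtb Asd, DapB, CysH or TrpD, each grown in its selective medium. Strains were screened against the Prestwick library at 0.1 mM and 1% DMSO in 384-well format at low and high arabinose induction. Growth is read as OD600 after 10 h in triplicate.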

[4] = system: E. coli TESEC Mtb DapB; conditions: compound 0.1 mM
Protocol: as §2

[5] = system: E. coli TESEC Mtb Alr; conditions: compound 0.1 mM; remark: listed apart in the source
Protocol: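 TESEC Mtb Alr E. coli (ΔaraC ΔtolC ΔentC Δalr ΔdadX, arabinose-inducible Mtb Alr) or the Alr+ wild-type control strain, grown in defined M9-fructose medium without D-alanine in 96-well plates with Prestwick library compounds at 0.1 mM and 1% DMSO. Low Alr induction is 0.1 µM arabinose and high induction is 10 mM arabinose.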

[6] = arabinose 1000 nM, raw OD600 reference: median of DMSO wells 0.294, cell-free background 0.041
[7] = arabinose 10000 nM, raw OD600 reference: median of DMSO wells 0.264, cell-free background 0.041
[8] = arabinose 100000 nM, raw OD600 reference: median of DMSO wells 0.201, cell-free background 0.041
[9] = arabinose 1000000 nM, raw OD600 reference: median of DMSO wells 0.193, cell-free background 0.041
[10] = arabinose 10000000 nM, raw OD600 reference: median of DMSO wells 0.146, cell-free background 0.041
[11] = arabinose induction (level): High, raw OD600 reference: median of DMSO wells 0.331, cell-free background 0.041
[12] = arabinose induction (level): Low, raw OD600 reference: median of DMSO wells 0.417, cell-free background 0.041
[13] = arabinose induction (level): High, raw OD600 reference: median of DMSO wells […], cell-free background 0.041
[14] = arabinose induction (level): Low, raw OD600 reference: median of DMSO wells 0.227, cell-free background 0.041
[15] = arabinose 100 nM, raw OD600 reference: median of DMSO wells 0.413, cell-free background 0.052
[16] = arabinose 10000000 nM, raw OD600 reference: median of DMSO wells […], cell-free background 0.052

Compound | growth [1] | growth [2, 6] | growth [2, 7] | growth [2, 8] | growth [2, 9] | growth [2, 10] | growth [3, 11] | growth [3, 12] | growth [4, 13] | growth [4, 14] | growth [5, 15] | growth [5, 16]
C[C@@H]1CCC[C@H](C)N1NC(=O)c1ccc(Cl)c(S(N)(=O)=O)c1 [Clopamide] | 0.235 ± 0.0084 | 0.294 ± 0.02 | 0.251 ± 0.0061 | 0.217 ± 0.022 | 0.173 ± 0.0061 | 0.135 ± 0.002 | 0.283 ± 0.036 | 0.354 ± 0.031 | 0.199 ± 0.01 | 0.225 ± 0.0079 | 0.419 ± 0.011 | 0.345 ± 0.015
COc1ccc(C(=O)c2ccccc2)c(O)c1 [Oxybenzone] | 0.114 ± 0.003 | 0.148 ± 0.011 | 0.15 ± 0.004 | 0.151 ± 0.017 | 0.0914 ± 0.0039 | 0.0993 ± 0.0024 | 0.223 ± 0.023 | 0.334 ± 0.01 | 0.186 ± 0.015 | 0.257 ± 0.0051 | 0.377 ± 0.022 | 0.146 ± 0.021
c1ccc(-c2ccc(C(c3ccccc3)n3ccnc3)cc2)cc1 (configuration not stated) [Bifonazole] | 0.048 ± 0.0064 | 0.0456 ± 0.0051 | 0.0548 ± 0.0019 | 0.0516 ± 0.0035 | 0.0499 ± 0.0019 | 0.0504 ± 0.0085 | 0.048 ± 0.00098 | 0.0481 ± 0.0011 | 0.0611 ± 0.0018 | 0.0597 ± 0.0022 | 0.0739 ± 0.015 | 0.0689 ± 0.0074
COc1ccc2[nH]c([S+]([O-])Cc3ncc(C)c(OC)c3C)nc2n1 (configuration not stated) [Tenatoprazole] | 0.202 ± 0.008 | 0.192 ± 0.0066 | 0.227 ± 0.012 | 0.128 ± 0.0093 | 0.0829 ± 0.0019 | 0.134 ± 0.0048 | 0.388 ± 0.031 | 0.379 ± 0.065 | 0.184 ± 0.0083 | 0.201 ± 0.017 | 0.397 ± 0.013 | 0.196 ± 0.035
CCC(C)(CN(C)C)OC(=O)c1ccccc1 (configuration not stated) [Amyleine hydrochloride] | 0.233 ± 0.0066 | 0.252 ± 0.052 | 0.266 ± 0.0091 | 0.183 ± 0.011 | 0.173 ± 0.0043 | 0.142 ± 0.0057 | 0.26 ± 0.076 | 0.435 ± 0.058 | 0.195 ± 0.027 | 0.209 ± 0.0057 | 0.411 ± 0.0066 | 0.333 ± 0.021
NCCc1cc[nH]n1 [Betazole hydrochloride] | 0.25 ± 0.0071 | 0.254 ± 0.06 | 0.259 ± 0.014 | 0.2 ± 0.03 | 0.1943 ± 0.00064 | 0.14 ± 0.0021 | 0.279 ± 0.0079 | 0.379 ± 0.081 | 0.215 ± 0.021 | 0.254 ± 0.052 | 0.408 ± 0.013 | 0.305 ± 0.067
CC(C)/N=c1\cc2n(-c3ccc(Cl)cc3)c3ccccc3nc-2cc1Nc1ccc(Cl)cc1 [Clofazimine] | 0.158 ± 0.004 | 0.231 ± 0.016 | 0.154 ± 0.037 | 0.225 ± 0.023 | 0.0638 ± 0.0033 | 0.168 ± 0.013 | 0.247 ± 0.053 | 0.337 ± 0.11 | 0.248 ± 0.023 | 0.261 ± 0.012 | 0.395 ± 0.031 | 0.06873 ± 0.00031
COC(=O)C1=C(C)NC(C)=C(C(=O)OC)C1c1ccccc1[N+](=O)[O-] [Nifedipine] | 0.0488 ± 0.00049 | 0.144 ± 0.0021 | 0.2006 ± 0.0018 | 0.136 ± 0.0053 | 0.0952 ± 0.0041 | 0.149 ± 0.0044 | 0.0844 ± 0.0011 | 0.0795 ± 0.0099 | 0.155 ± 0.018 | 0.216 ± 0.069 | 0.39 ± 0.0088 | 0.21 ± 0.039
CN(CCCN1c2ccccc2CCc2ccccc21)CC(=O)c1ccc(Cl)cc1 [Lofepramine] | 0.133 ± 0.0019 | 0.199 ± 0.0064 | 0.127 ± 0.0072 | 0.194 ± 0.0099 | 0.0713 ± 0.0042 | 0.159 ± 0.0095 | 0.27 ± 0.062 | 0.196 ± 0.025 | 0.23 ± 0.064 | 0.227 ± 0.017 | 0.4242 ± 0.0042 | 0.202 ± 0.017
CC(N)CCCC(C)(C)O (configuration not stated) [Heptaminol hydrochloride] | 0.252 ± 0.0036 | 0.285 ± 0.011 | 0.26 ± 0.013 | 0.204 ± 0.04 | 0.1796 ± 0.0016 | 0.141 ± 0.0064 | 0.357 ± 0.015 | 0.442 ± 0.022 | 0.188 ± 0.0059 | 0.195 ± 0.02 | 0.407 ± 0.011 | 0.36 ± 0.0092
CC(C)(Oc1ccc(C2CC2(Cl)Cl)cc1)C(=O)O (configuration not stated) [Ciprofibrate] | 0.205 ± 0.046 | 0.263 ± 0.0056 | 0.273 ± 0.0078 | 0.154 ± 0.004 | 0.187 ± 0.016 | 0.123 ± 0.0026 | 0.26 ± 0.032 | 0.303 ± 0.051 | 0.203 ± 0.018 | 0.207 ± 0.012 | 0.43 ± 0.0055 | 0.312 ± 0.016
CN[C@@H]1[C@H](O[C@H]2[C@H](O[C@H]3[C@H](O)[C@@H](O)[C@H](N=C(N)N)[C@@H](O)[C@@H]3N=C(N)N)O[C@@H](C)[C@]2(O)C=O)O[C@@H](CO)[C@H](O)[C@H]1O [Streptomycin sulfate] | 0.04117 ± 5.8e-05 | 0.04617 ± 0.00029 | 0.0396 ± 0.00055 | 0.04577 ± 0.00042 | 0.03957 ± 0.00025 | 0.0731 ± 0.0022 | 0.0611 ± 0.0021 | 0.0528 ± 0.00084 | 0.108 ± 0.048 | 0.0695 ± 0.0084 | 0.0665 ± 0.0098 | 0.05093 ± 0.00012
CN(C)C(=N)NC(=N)N [Metformin hydrochloride] | 0.253 ± 0.0099 | 0.281 ± 0.026 | 0.258 ± 0.0057 | 0.238 ± 0.03 | 0.178 ± 0.0068 | 0.145 ± 0.0029 | 0.372 ± 0.032 | 0.404 ± 0.032 | 0.218 ± 0.037 | 0.235 ± 0.043 | 0.404 ± 0.015 | 0.349 ± 0.032
Nc1ccc(C(=O)O)c(O)c1 [4-aminosalicylic acid] | 0.247 ± 0.0075 | 0.305 ± 0.011 | 0.277 ± 0.0057 | 0.201 ± 0.017 | 0.19 ± 0.004 | 0.153 ± 0.0068 | 0.222 ± 0.024 | 0.377 ± 0.086 | 0.199 ± 0.025 | 0.263 ± 0.017 | 0.422 ± 0.0061 | 0.302 ± 0.014
NS(=O)(=O)c1cc(Cl)c(Cl)c(S(N)(=O)=O)c1 [Dichlorphenamide] | 0.25 ± 0.0031 | 0.298 ± 0.012 | 0.2704 ± 0.0016 | 0.211 ± 0.027 | 0.186 ± 0.011 | 0.131 ± 0.0026 | 0.312 ± 0.027 | 0.456 ± 0.038 | 0.213 ± 0.007 | 0.256 ± 0.026 | 0.402 ± 0.017 | 0.399 ± 0.032
N[C@@H](C(=O)N[C@@H]1C(=O)N2C(C(=O)O)=C(Cl)CS[C@H]12)c1ccccc1 [Cefaclor hydrate] | 0.264 ± 0.0067 | 0.315 ± 0.0086 | 0.249 ± 0.0072 | 0.244 ± 0.025 | 0.1991 ± 0.0017 | 0.158 ± 0.021 | 0.333 ± 0.052 | 0.425 ± 0.067 | 0.201 ± 0.0068 | 0.247 ± 0.017 | 0.224 ± 0.036 | 0.354 ± 0.032

From the supplement of paper PMC9262897, “Low-cost anti-mycobacterial drug discovery using engineered E. coli” (Nature Communications, 2022)
